An excerpt weighted towards active compounds, which were near 6.9% of everything screened.
VDR inhibitor: vitamin D3 receptor (human) inhibition; P11473; 400,000 tested, 0.93% active; Potency, µM, inactives show max response, negative = inhibition, hits mostly inhibitors; AID 504847; VDR-SRC2-3 peptide fluorescence polarization, 2 h; note: potency is the fitted concentration of half-maximal effect; % is set by controls: 0 for no effect and ±100 for the full control effect
Target sequence (P11473 whole entry, looked up): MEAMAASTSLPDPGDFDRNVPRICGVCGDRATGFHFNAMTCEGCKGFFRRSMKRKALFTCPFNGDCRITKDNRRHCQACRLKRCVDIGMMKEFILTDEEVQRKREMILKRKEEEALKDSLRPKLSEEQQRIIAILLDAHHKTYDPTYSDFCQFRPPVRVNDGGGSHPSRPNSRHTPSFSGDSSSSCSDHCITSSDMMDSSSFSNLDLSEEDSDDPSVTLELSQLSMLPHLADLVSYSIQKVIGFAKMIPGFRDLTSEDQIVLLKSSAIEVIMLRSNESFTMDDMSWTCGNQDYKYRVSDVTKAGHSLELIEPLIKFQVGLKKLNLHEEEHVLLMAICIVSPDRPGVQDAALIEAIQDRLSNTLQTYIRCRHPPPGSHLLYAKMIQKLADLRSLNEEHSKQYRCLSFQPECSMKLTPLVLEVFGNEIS
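Measured by FP: displacement of SRC2-3 coactivator peptide from VDR by library compounds, following a two-hour ambient incubation.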
L3MBTL1 inh: inhibitors of human L3MBTL1; Q9Y468; AlphaScreen L3MBTL1–H3K9me1 peptide binding; Potency, µM (doses to about 57.1 µM), for inactives: at the top dose activity, negative = inhibition, most hits filed as inhibitors; 230,000 tested, 0.66% active; AID 485360; note: potency is the fitted concentration of half-maximal effect; % is set by controls: 0 for no effect and ±100 for the full control effect; nearly all actives have a fitted effect of over 60% in size
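L3MBTL1 (50 nM) pre-complexed 30 min with biotinylated H3(1-15)K9me1 peptide (75 nM), then compounds added for 30 min at room temperature; AlphaScreen streptavidin donor/nickel chelate acceptor beads (10 ug/mL final) read after 30 min dark incubation.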
JMJD2A Tudor: JMJD2A Tudor domain (human) inhibition; AlphaScreen JMJD2A-Tudor / H3K4me3 peptide binding; 390,000 tested, 4.4% active; Potency, µM (titrated, usually from 114 µM), inactives show at the top dose activity change, negative = inhibition, actives largely listed as inhibitors; note: potency is the fitted concentration of half-maximal effect; % is set by controls: 0 for no effect and ±100 for the full control effect; nearly all actives have a fitted effect of over 50% in size
PLK1 PBD inh: inhibitors of human PLK1 polo-box domain binding. P53350. Plk1 PBD binding of FITC phosphopeptide, fluorescence polarization. Potency, µM, without a hit: max response, negative = inhibition, most hits filed as inhibitors. 360,000 tested, 2.8% active. AID 720504; note: potency is the fitted concentration of half-maximal effect; series mostly up to about 57 µM; % is set by controls: 0 for no effect and ±100 for the full control effect; nearly all actives have a fitted effect of over 65% in size
HP1b chromo inh: HP1-beta chromodomain-methylated histone interaction inhibition; P83916; Potency, µM (top dose mostly 114 µM), for inactives: at the highest dose activity change, negative = inhibition, hits mostly inhibitors; 390,000 tested, 0.56% active; AlphaScreen HP1-beta / biotin-H3K9me3 peptide binding; note: potency is the fitted concentration of half-maximal effect; nearly all actives have a fitted effect of over 70% in size
Target sequence (P83916 whole entry, looked up): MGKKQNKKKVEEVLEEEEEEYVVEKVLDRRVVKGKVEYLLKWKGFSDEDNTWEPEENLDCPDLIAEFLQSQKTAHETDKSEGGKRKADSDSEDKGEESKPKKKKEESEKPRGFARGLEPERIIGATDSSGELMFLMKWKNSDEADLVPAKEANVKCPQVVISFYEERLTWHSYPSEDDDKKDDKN
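HP1-beta protein (50 nM final) preincubated 30 min at room temperature with biotinylated H3(1-18)K9me3 peptide (50 nM) in PBS pH 7.4, 0.01% Tween-20, then compound added for 30 min. AlphaScreen streptavidin donor/nickel chelate acceptor beads (10 ug/mL final), 30 min dark, luminescence read.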
BAZ2B block: BAZ2B (human) inhibition; Q9UIF8; AlphaScreen BAZ2B-H3K14Ac peptide displacement; Potency, µM (series often up to 114 µM), inactives show top-dose activity change, negative = inhibition, most hits filed as inhibitors; 360,000 tested, 4.4% active; AID 504333; note: potency is the fitted concentration of half-maximal effect; % is set by controls: 0 for no effect and ±100 for the full control effect; nearly all actives have a fitted effect of over 60% in size
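AlphaScreen luminescence quantifies BAZ2B engagement of H3K14Ac peptide; the protein and biotinylated peptide are both at 50 nM final, buffer PBS pH 7.4 with 0.01% Tween-20, all steps at room temperature.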
USP1-UAF1 confirm: validation of human USP1/UAF1 inhibitors; shares compounds with VDR inhibitor; Ub-Rhodamine cleavage, fluorescence kinetic read; Potency, µM (series often up to 114 µM), for the others: at the top dose activity change, negative = inhibition, usual class: inhibitors; 50 tested, 50% active; AID 540327
VDR confirm: inhibits human vitamin D receptor, primary hit validation. shares compounds with VDR inhibitor. VDR-coactivator inhibition assay, qHTS confirmation. Potency, µM, actives largely listed as inhibitors. 840 tested, 89% active. AID 602199; note: potency is the fitted concentration of half-maximal effect
VDR FP fluor: blocks human VDR-coactivator binding in fluorescein assay; shares compounds with VDR inhibitor; VDR-coactivator binding, fluorescein fluorescence polarization; Potency, µM (series often up to 57.1 µM), without a hit: at the top dose activity change, negative = inhibition, hits mostly inhibitors; 840 tested, 48% active; AID 602200; note: potency is the fitted concentration of half-maximal effect
VDR bla reporter: VDR (human) inhibition, cell-based beta-lactamase validation; AID 602202; Potency, µM (top dose mostly 46.1 µM), for the others: at the top dose activity change, negative = inhibition, hits mostly inhibitors; shares compounds with VDR inhibitor; VDR beta-lactamase reporter cells, FRET ratio; cells co-treated with VDR agonist LG190178; 840 tested, 23% active; note: potency is the fitted concentration of half-maximal effect; % is set by controls: 0 for no effect and ±100 for the full control effect
VDR viability: counter-screen for vitamin D receptor inhibitors: cytotoxicity; Potency, µM (highest dose often 48.3 µM), without a hit: at the highest dose activity change, negative = cytotoxicity, usual class: cytotoxic; shares compounds with VDR inhibitor; cytotoxicity counter-screen, cell viability, qHTS; 840 tested, 18% active;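 note: potency is the fitted concentration of half-maximal effect; plate controls were DMSO for no effect and high-concentration cycloheximide for full effect; nearly all actives have a fitted effect of over 75% in size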
* = called active by the depositor; u = inconclusive; x = no result given; [ ] = another dose, or the depositor's remark. Calls come from the whole dose curve; as a rule, active = well fitted curve in the direction sought with a large enough effect; inconclusive = small, poorly fitted or top-dose-only effect, or another doubt; inactive = no such curve, though single readings can be large; an effect the other way counts as inactive or inconclusive.

SMILES | VDR inhibitor | L3MBTL1 inh | JMJD2A Tudor | PLK1 PBD inh | HP1b chromo inh | BAZ2B block | VDR confirm | VDR FP fluor | VDR bla reporter | VDR viability | others
CC(C)c1nnc(NC(=O)CCS(=O)(=O)c2nc(-c3cccs3)cc(C(F)(F)F)n2)s1 | 22µM* | -10% | -23% | u | 30% | 89µM* | 9.5* | u | u | u
COCCCNC(=O)c1ccc(Cn2c(=O)c3ccccc3n(CC(N)=O)c2=O)cc1 | -7% | x | -18% | x | 24% | -2% | x | x | x | x
Cc1ccc(Cn2ccn(Cc3ccc(C)cc3)c(=O)c2=O)cc1 | 8% | x | -18% | x | 31% | -25% | x | x | x | x
CCS(=O)(=O)c1ncc(Cl)c(C(=O)Nc2ccc(S(=O)(=O)N(C)c3ccccc3)cc2)n1 | u | x | -22% | u | 1%[57 µM] | u | 4.5* | u | u | 7.5µM*
COc1cc([N+](=O)[O-])ccc1-c1ccc(/C=C2\C(=O)ON=C2c2ccccc2)o1 | u | x | u | 2.7µM* | -28%[57 µM] | x | 2.5* | 1.8µM* | u | u
Cc1ccc(NC(=O)c2nc(S(=O)(=O)Cc3ccccc3)ncc2Cl)cc1 | 25µM* | x | -34% | u | -1%[57 µM] | u | 19* | u | u | u
CCOc1ccc(C(Nc2cccnc2)c2cc(Cl)c3cccnc3c2O)cc1 (stereo not drawn) | u | u | 40µM* | 4.7µM* | u | 45µM* | 7.1* | u | -21% | u
COc1cccc(/C=N/Nc2nc3ccccc3[nH]2)c1OC | 4% | -25% | -23% | -11% | 23% | -36% | x | x | x | x
Cc1nn(C)c(C(=O)NNC(=S)NCC(C)C)c1Cl | -19% | 2% | -8% | 1% | 40% | -8% | x | x | x | x
Nc1c(C(=O)N2CCCCC2)sc(=S)n1-c1ccccc1 | u | -6% | 50µM* | 3µM* | 14µM* | u | 7.1* | 7.1µM* | -8% | 1%
O=C(O)COc1ccccc1C(Nc1cccnc1)c1cc(Cl)c2cccnc2c1O (stereo not drawn) | 22µM* | x | 22µM* | 1.2µM* | u | 20µM* | 13* | u | 10% | 21%
S=c1[nH]nc(C2CCCCC2)n1/N=C/c1ccc(Br)cc1 | 16% | x | -2% | u | 19% | -3% | x | x | x | x
Cc1nnc(SCc2cc(=O)[nH]c(=S)[nH]2)s1 | 17% | 4% | u | -5% | 77% | u | x | x | x | x
Cc1ccc(S(=O)(=O)CCC(=O)c2cccc([N+](=O)[O-])c2)cc1 | 16µM* | x | 28µM* | 3.8µM* | 45µM* | -28% | 3.5* | 3.2µM* | u | u
CCN(CC)CCN(Cc1cc2cc(C)c(C)cc2[nH]c1=O)C(=S)NCc1ccco1 | 26% | 16% | -33% | -4% | -1% | -4% | x | x | x | x
O=C(CSC1=NS(=O)(=O)c2cc(Cl)ccc2N1)c1ccc(Cl)cc1 | -3% | -5% | -11% | -6% | 44% | -9% | x | x | x | x
CCO/C=C1\C(=O)N(c2ccccc2)C(=O)c2ccccc21 | -15% | -6% | -28% | -19% | 25% | u | x | x | x | x
CCCOc1ccccc1/C=C1/C(=O)ON=C1C | 25µM* | x | 0% | 3µM* | 28% | -35% | 13* | u | 15% | 20%
CCOc1cc(/C=C2\C(=O)ON=C2c2ccccc2)cc(Br)c1O | 25µM* | x | 25µM* | u | u | 28µM* | 3.8* | 179% | u | -11%
O=C(O)c1c(Cl)c(Cl)c(Cl)c(Cl)c1C(=O)OCC1CCCO1 (stereo not drawn) | x | x | x | -1% | x | x | x | x | x | x
CCc1ccc2occ(CC(=O)Nc3nnc(C)s3)c2c1 | 10% | x | -3% | x | 36% | -5% | x | x | x | x
Cc1cc(OCC(=O)C(C)(C)C)c2c(-c3ccccc3)cc(=O)oc2c1 | 9% | x | 11% | -7% | 41% | 0% | x | x | x | x
C#CCOc1ccc(/C=C2/C(=O)ON=C2C)cc1Br | 40µM* | x | -9% | 1.7µM* | 8% | -5% | 11* | u | u | -15%
C/C(=C\c1ccc(C(=O)O)cc1)c1ccc2c(c1)C(C)(C)CCC2(C)C | -1% | -2% | -23% | 27µM* | 3% | 6% | x | x | x | x | USP1-UAF1 confirm=u
CCCC(=O)NCCc1c2n(c3ccc(OC)cc13)CCCc1ccccc1-2 | 0% | x | x | x | x | x | x | x | x | x | USP1-UAF1 confirm=u
SMILES | VDR inhibitor | L3MBTL1 inh | JMJD2A Tudor | PLK1 PBD inh | HP1b chromo inh | BAZ2B block | VDR confirm | VDR FP fluor | VDR bla reporter | VDR viability | others
COC1=C(OC)C(=O)c2ccccc2C1=O | 35µM* | x | x | x | x | x | x | x | x | x | USP1-UAF1 confirm=30µM*
O=C(Nc1ccc(N2CCOCC2)cc1)c1ccc2nc(-c3ccco3)c(-c3ccco3)nc2c1 | 13% | -7% | -19% | -10% | 38% | -3% | x | x | x | x
CCN(Cc1ccccc1)C(=O)COC(=O)c1cc(=O)[nH]c2ccccc12 | -7% | x | -17% | -6% | 17% | x | x | x | x | x
COc1cc(/C=C/C(=O)c2cccc([N+](=O)[O-])c2)cc(OC)c1OC | u | -3% | u | u | -11% | u | 2.2* | 2.5µM* | u | u
Cc1ccc(NC(=O)C2=C(c3ccccc3)S(=O)(=O)CCS2(=O)=O)cc1 | u | -11% | u | 6µM* | -22%[57 µM] | -2% | 6.3* | 8.9µM* | 6.5µM* | u
COC(=O)c1ccc(Cn2cc(/C=C\[N+](=O)[O-])c3ccccc32)o1 | 25µM* | -5% | u | u | -7% | u | 21* | u | u | u
COc1ccc(OC)c(NC(=O)c2nc(S(=O)(=O)Cc3ccccc3F)ncc2Cl)c1 | x | x | x | x | x | x | 2.8* | 4µM* | 16µM* | 11µM*
COCCNc1oc(Cc2cccc3ccccc23)nc1C#N | 10% | -15% | -27% | -8% | -13% | u | x | x | x | x

High-throughput results: PubChem BioAssay, National Center for Advancing Translational Sciences (NCATS)
